# Data: the supplement of paper PMC3724861
# The entries come from a sample that favours hits as a whole. The true hit rate is not given.
# Tested on: T1, Caupolican (Caup) homeodomain DNA-binding domain
# T1 sequence: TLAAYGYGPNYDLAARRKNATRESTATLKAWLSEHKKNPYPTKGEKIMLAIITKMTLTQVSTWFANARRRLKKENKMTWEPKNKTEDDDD
# Test: PBM E-score (8-mer, recovered from the published 9-mer minima) (E-score (dimensionless, -0.5 to 0.5)); Drosophila protein; higher = stronger relative binding preference, active = 0.31 or more
# Description: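 Protein binding microarray (PBM): in vitro transcribed/translated Caupolican (Caup) homeodomain DNA-binding domain (residues 214-303) applied at 100 nM to a universal 8-mer PBM array (Agilent AMADID 015681). The 8-mer enrichment score (E-score, range -0.5 to 0.5) was computed, and each 9-mer score is the minimum E-score of its two constituent 8-mers. The E-score is the same for a 9-mer and its reverse complement; 0.31 is the stated binding threshold.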
row,Sequence,PBM E-score
1,CAAGTAGG,-0.00819 (inactive)
2,ATGTATCA,0.321 (active)
3,AACATAAA,0.286 (inactive)
4,CTGTAGTA,0.348 (active)
5,CGTATCAC,0.101 (inactive)
6,GTTGAGTA,0.128 (inactive)
7,AGTACCAA,0.128 (inactive)
8,AGCAAGAC,0.0516 (inactive)
9,AATGTACC,0.192 (inactive)
10,ATGTCATC,0.306 (inactive)
11,ACATGATG,0.351 (active)
12,CCAAGTAA,0.0669 (inactive)
13,TCATATAA,0.184 (inactive)
14,TATACATA,0.326 (active)
15,GCGTACAC,0.217 (inactive)
16,GCAGTCTA,0.0232 (inactive)
17,ATAAACAG,0.147 (inactive)
18,TCGTGTAA,0.363 (active)
19,GCATGGAA,-0.00398 (inactive)
20,ACAGTTCA,0.0978 (inactive)
21,CCGTGTAG,0.286 (inactive)
22,ATAGACAG,0.16 (inactive)
23,AGCACATC,0.0585 (inactive)
24,GGTGAACA,0.183 (inactive)

row,Sequence,PBM E-score
1,CTACTCAA,0.116 (inactive)
2,TCTTGTCA,0.329 (active)
3,CAACAATG,0.323 (active)
4,AAAAGCAT,0.1 (inactive)
5,GTATCACA,0.198 (inactive)
6,AAAGGTCT,-0.0899 (inactive)
7,AATGATAA,0.141 (inactive)
8,CCTGTCAC,0.144 (inactive)
9,AGTACTAT,0.165 (inactive)
10,CGCTCAGC,-0.138 (inactive)
11,AGACGTGG,-0.0599 (inactive)
12,CTGTGTTA,0.259 (inactive)
13,AATGTTTC,0.143 (inactive)
14,AAGCCCCA,-0.232 (inactive)
15,AGTTTCCA,0.0163 (inactive)
16,GGGGTAAC,-0.00369 (inactive)
17,ATGGTTGG,-0.0636 (inactive)
18,ACATGAAG,0.293 (inactive)
19,ATGCAGCC,0.00431 (inactive)
20,GTGTAGTA,0.357 (active)
21,ATCACTAG,0.138 (inactive)
22,CATGACAC,0.363 (active)
23,GTGACCTA,0.0131 (inactive)
24,AATTAAGG,0.0103 (inactive)

row,Sequence,PBM E-score
1,GTCGATAA,0.0563 (inactive)
2,ACATGCGT,0.346 (active)
3,ATTACGTA,0.173 (inactive)
4,TCAAGCAA,0.0149 (inactive)
5,ACAACAGT,0.205 (inactive)
6,AGATGTAG,0.244 (inactive)
7,AAGGAATT,-0.0309 (inactive)
8,AACTTGTC,0.27 (inactive)
9,ATACATTA,0.219 (inactive)
10,CTGTTTAA,0.111 (inactive)
11,AAGTACAT,0.402 (active)
12,CAACAACA,0.408 (active)
13,AACGATGC,-0.051 (inactive)
14,GACGTGAA,-0.0186 (inactive)
15,ATACTACC,0.0922 (inactive)
16,AAGTCACA,0.0474 (inactive)
17,GCATGCTA,0.0372 (inactive)
18,ATACACAA,≥ 0.341 (active)
19,ATGTCGAC,0.326 (active)
20,ATGTATGG,0.157 (inactive)
21,ATATGTGA,0.25 (inactive)
22,AAAACACT,0.0862 (inactive)
23,AGACACAT,0.213 (inactive)
24,CAGCTACG,-0.101 (inactive)

row,Sequence,PBM E-score
1,AGGCAATA,0.0132 (inactive)
2,AATACAAC,0.305 (inactive)
3,CACTGGAG,-0.159 (inactive)
4,GATCAGGC,-0.0491 (inactive)
5,ATAACATA,0.356 (active)
6,ATGATGTA,≥ 0.383 (active)
7,ATTAACAA,0.342 (active)
8,AGCGAGCT,-0.108 (inactive)
9,GATGTCGA,0.217 (inactive)
10,AGGATGAA,-0.102 (inactive)
11,AACACATA,0.323 (active)
12,ACCTTGTG,0.0927 (inactive)
13,AGACCCAA,-0.131 (inactive)
14,CGCGATCC,-0.0878 (inactive)
15,AGTTACAC,0.303 (inactive)
16,ACCGCGGA,-0.137 (inactive)
17,CGCAGGAA,-0.134 (inactive)
18,AGCACGTG,0.082 (inactive)
19,AAGATCGA,0.0302 (inactive)
20,ATTGTACC,0.2 (inactive)
21,CGATCATA,0.0822 (inactive)
22,CATGTAAG,0.395 (active)
23,AGCATGAC,0.0874 (inactive)
24,GCATGATA,0.159 (inactive)

row,Sequence,PBM E-score
1,AACCCGCG,-0.0635 (inactive)
2,CTGTTATC,0.103 (inactive)
3,AAGACATG,0.381 (active)
4,ACAAGTCT,0.296 (inactive)
5,ACAACTCT,0.147 (inactive)
6,TATTACAA,0.341 (active)
7,AAACATAC,0.292 (inactive)
8,CGCCCCAG,-0.238 (inactive)
9,GATGTCAC,0.294 (inactive)
10,CCCTAGAA,-0.0811 (inactive)
11,GACCTCTA,-0.142 (inactive)
12,CGAAGTCC,-0.149 (inactive)
13,ACGTAATG,0.16 (inactive)
14,ACCATGGA,0.0206 (inactive)
15,GTACATGA,0.435 (active)
16,GCGTTTAC,-0.0438 (inactive)
17,ACGTTATC,0.0197 (inactive)
18,CGTTTGCC,-0.0961 (inactive)
19,CATGACAA,0.283 (inactive)
20,CATTTCTA,0.102 (inactive)
21,ATTTCCTG,0.0432 (inactive)
22,AACAAGCG,0.237 (inactive)
23,AAATGCAA,0.0939 (inactive)
24,CCCCTCGC,-0.261 (inactive)

row,Sequence,PBM E-score
1,CAGCTAGG,-0.046 (inactive)
2,AACAAGGT,0.293 (inactive)
3,ACTGTGAT,0.066 (inactive)
4,GTAGTTCA,0.136 (inactive)
5,ACAGTTTG,0.0438 (inactive)
6,ACAAGGAG,0.224 (inactive)
7,CACATTAC,0.141 (inactive)
8,AAATGTCC,0.126 (inactive)
9,AATCGTGC,0.105 (inactive)
10,GAAGTGAC,0.0523 (inactive)
11,GTATGTGA,0.193 (inactive)
12,GACAACAC,0.352 (active)
13,CAGCGAAC,0.0117 (inactive)
14,AATGACAT,0.298 (inactive)
15,ACATGTAT,0.469 (active)
16,CTGAAATA,0.0494 (inactive)
17,TAGCTCGA,-0.0721 (inactive)
18,ACATAACT,0.291 (inactive)
19,CAAATAGG,-0.00893 (inactive)
20,GCGACAGA,0.0849 (inactive)
21,AAGGCGCG,-0.205 (inactive)
22,GCATGAGA,-0.0059 (inactive)
23,TATCTAGA,0.0449 (inactive)
24,CAATTAGA,0.0523 (inactive)

row,Sequence,PBM E-score
1,ACAAGAAC,0.316 (active)
2,CCATGTGC,-0.0035 (inactive)
3,CTATGTGA,0.137 (inactive)
4,AGGCCCAG,-0.214 (inactive)
5,ATCAAAAT,0.131 (inactive)
6,ATTAGATG,0.235 (inactive)
7,CAGAGCGG,-0.155 (inactive)
8,CATTGTAC,0.323 (active)
9,GAGATGTA,0.329 (active)
10,ACAGAAGA,0.101 (inactive)
11,TATGTTCA,0.324 (active)
12,GTTGTCTA,0.321 (active)
13,CAAGGCGA,-0.0101 (inactive)
14,AGTACATC,0.342 (active)
15,ATACACAT,0.311 (active)
16,GACAACTC,0.191 (inactive)
17,GGGATATA,-0.0036 (inactive)
18,AAAAGCCT,-0.0858 (inactive)
19,AGCATGTC,0.376 (active)
20,ATTCCTTA,0.0011 (inactive)
21,ACACCACC,0.0972 (inactive)
22,GCTTGTTA,0.315 (active)
23,CGTCGTCA,-0.0203 (inactive)
24,AAGAACAC,0.312 (active)

row,Sequence,PBM E-score
1,CATCTGAC,0.0423 (inactive)
2,CTTATTGA,0.0828 (inactive)
3,CACAAACA,0.24 (inactive)
4,ATAGGGGA,-0.137 (inactive)
5,GCTGTATA,0.194 (inactive)
6,GTGTAACA,0.397 (active)
7,ACATACAC,0.352 (active)
8,CTGTTTGA,0.188 (inactive)
9,AGCGACAG,0.105 (inactive)
10,TACAAGCA,≥ 0.384 (active)
11,CTTTGCGA,-0.0806 (inactive)
12,CTGTCGAC,0.0515 (inactive)
13,GTGTTATA,0.334 (active)
14,TAACTACA,0.348 (active)
15,GAACTACA,0.314 (active)
16,GATGCCTA,0.0242 (inactive)
17,GTGTTCGA,0.236 (inactive)
18,AGCATGCC,-0.0456 (inactive)
19,ATTATGTA,0.327 (active)
20,GACATGAC,0.394 (active)
21,ACATTTTC,0.161 (inactive)
22,ATATGTCA,0.305 (inactive)
23,ACAAGATC,0.258 (inactive)
24,ACTGTATA,0.143 (inactive)

row,Sequence,PBM E-score
1,ATGTTAGC,0.314 (active)
2,ATGACAAA,0.248 (inactive)
3,CCGCGTTA,-0.054 (inactive)
4,CGTGAACC,-0.0185 (inactive)
5,ACTCCGAG,-0.0336 (inactive)
6,ATAGTACG,0.0984 (inactive)
7,TAGTGTGA,0.108 (inactive)
8,CGCATATA,0.107 (inactive)
9,CATCTTAG,0.0142 (inactive)
10,CGTGTAAA,0.377 (active)
11,GTGTCAAA,0.294 (inactive)
12,ATTACAGC,0.128 (inactive)
13,CGTGTATC,0.258 (inactive)
14,GATGTTCA,0.303 (inactive)
15,TACATAGA,0.278 (inactive)
16,GTAGTAGA,0.0981 (inactive)
17,CGGTGTGA,0.0901 (inactive)
18,CACACATA,0.164 (inactive)
19,CCATGTCA,0.398 (active)
20,GACATGTC,0.437 (active)
21,CTGACAGC,-0.0248 (inactive)
22,ACATACAT,0.427 (active)
23,CTCATGTC,0.306 (inactive)
24,AATCACTG,0.0918 (inactive)

row,Sequence,PBM E-score
1,AAATGACG,0.171 (inactive)
2,AATATTGG,0.0704 (inactive)
3,CCAGTACC,-0.0496 (inactive)
4,ACATTACA,≥ 0.37 (active)
5,CCGTAAAA,-0.0169 (inactive)
6,GAAGTACA,0.269 (inactive)
7,GACACAAC,0.216 (inactive)
8,AGTTGTCG,0.235 (inactive)
9,CGTACAGC,0.00506 (inactive)
10,CACAAGAC,0.0913 (inactive)
11,AAACACGT,0.312 (active)
12,CACAAGTA,0.205 (inactive)
13,AGGAACAT,0.339 (active)
14,AGATGTTA,0.286 (inactive)
15,AGATCCAT,-0.0856 (inactive)
16,AAGCATCG,-0.00688 (inactive)
17,ATTGTTCG,0.213 (inactive)
18,ATGTTGCC,0.121 (inactive)
19,CCCTGTCA,0.129 (inactive)
20,ATCGTACG,0.133 (inactive)
21,GCGGTACA,0.173 (inactive)
22,ACGTAAGG,-0.042 (inactive)
23,AGTGTTAA,0.165 (inactive)
24,CTTAACAC,0.226 (inactive)
